Data published in PubChem BioAssay AID1376 (SRMLSC, 2008).
Out of some 220,000 compounds screened, about 530 (0.24%) were called active. The list comes from a sample in which actives are over-represented; it also holds similar structures and randomly drawn compounds. Measured potencies and affinities stand elsewhere. Values without a mark were called inactive. Rule as the data show it: active = inhibition above about 13%; inconclusive = no clear call, values can overlap the other calls; inactive = below that.

biological target: Bifunctional protein GlmU (Mycobacterium tuberculosis (strain ATCC 25618 / H37Rv)) (UniProt P9WMN3); experiment: inhibition of mycobacterial GlmU enzyme – biochemical, glucosamine-1-phosphate acetyltransferase (AID 1376);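 also: 0% = complete reaction with vehicle and 100% = reaction without substrate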; details: M. tuberculosis GlmU acetyltransferase enzyme assay; active compounds read high;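 tested at 30 µM in the primary screen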
Sequence (P9WMN3 whole entry, looked up): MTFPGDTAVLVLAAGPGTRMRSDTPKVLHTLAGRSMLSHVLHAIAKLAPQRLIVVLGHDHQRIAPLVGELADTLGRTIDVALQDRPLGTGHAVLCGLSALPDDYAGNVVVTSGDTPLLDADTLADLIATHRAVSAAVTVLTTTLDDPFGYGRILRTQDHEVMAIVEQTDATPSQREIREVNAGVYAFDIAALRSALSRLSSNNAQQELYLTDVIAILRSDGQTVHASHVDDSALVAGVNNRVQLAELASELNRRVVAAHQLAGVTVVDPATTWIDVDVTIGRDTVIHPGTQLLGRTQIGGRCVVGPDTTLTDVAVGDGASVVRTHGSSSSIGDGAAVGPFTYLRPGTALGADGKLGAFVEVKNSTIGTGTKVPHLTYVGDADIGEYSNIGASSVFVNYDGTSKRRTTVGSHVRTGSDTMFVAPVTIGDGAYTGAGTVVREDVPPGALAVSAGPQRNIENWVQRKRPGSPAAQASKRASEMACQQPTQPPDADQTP

| Compound | inhibition |
| --- | --- |
| Cc1ccc(C(OCCN(C)C)c2cccc(C(F)(F)F)c2)cc1 (stereo not drawn) | 2% |
| Cc1ccc(C)c(Cn2nnc3c(=O)[nH]c(C(=O)NCC4CCCO4)nc32)c1 (stereo not drawn) | 0.99% |
| CC1=NN(c2ccc(C(=O)OC(C)C)cc2)C(=O)/C1=C\C=C\c1ccco1 | 1.04% |
| COc1ccc(NC(=O)C(CCS(C)(=O)=O)NC(C)=O)cc1 (stereo not drawn) | 18.3% (active) |
| CN(C)S(=O)(=O)c1ccc(C(=O)N2CCOCC2)cc1 | 9.61% |
| COC(=O)c1ccc(OCCOc2ccc(C(=O)OC)cc2)cc1 | -4.5% |
| CN(C)C(=O)CSc1ncnc2scc(-c3ccccc3)c12 | 2.78% |
| CC(=O)c1ccc(S(=O)(=O)N2CCN(C(=O)/C=C/c3ccc4ccccc4n3)CC2)cc1 | 14.1% (active) |
| CCn1c(CSc2nc3ccccc3s2)nnc1SCC(N)=O | 1.32% |
| COc1cccc(/C=N\n2c(C)nnc2C)c1OC | 8.8% |
| COc1ccc(OCCCC(=O)NCCc2nc3ccccc3[nH]2)cc1 | 5.71% |
| CCN(C(=O)CN1CCN(S(=O)(=O)c2ccccc2C(F)(F)F)CC1)c1c(N)n(Cc2ccccc2)c(=O)[nH]c1=O | -6.69% |
| CCc1c(C)sc(NC(=O)OC)c1C(=O)N1CCOCC1 | 2.3% |
| C=CCNC(=O)C1CC1(c1ccccc1)c1ccccc1 (stereo not drawn) | 4.25% |
| COc1cc(/C=N/NC(=O)c2ccc(F)cc2)ccc1OC(=O)c1ccco1 | 1.03% |
| Cc1ccc(N=CC2=C(O)CC(C)(C)CC2=O)nc1 | 0.57% |
| CCC1(C)Cc2c(C#N)c(N)n(-c3ccccc3)c(=S)c2CO1 (stereo not drawn) | 6.07% |
| Cc1noc(NS(=O)(=O)c2ccc(N/C=C/C(=O)c3ccc(F)cc3)cc2)c1C | 3.6% |
| CN(c1ccccc1)S(=O)(=O)c1ccc(NC(=S)Nc2ccccc2)cc1 | 18.1% (active) |
| CN(Cc1c(O)ccc2c1oc(=O)c1ccccc12)C1CCCCC1 | 14% (active) |
| CC(C)CNC(=O)C1Nc2ccccc2C2C=CCC12 (stereo not drawn) | 0.47% |

| Compound | inhibition |
| --- | --- |
| O=c1/c(=C/c2ccccn2)sc2nc3ccccc3n12 | 3.31% |
| O=C(NNS(=O)(=O)c1cc(Cl)cc(Cl)c1)c1sccc1-n1cccc1 | 13.9% (active) |
| N#C/C(=C\c1ccco1)c1nc2ccccc2s1 | 7.35% |
| O=C(O)/C=C/c1ccc([N+](=O)[O-])o1 | -1.44% |
| Cc1ccc(/C=C2/NC(=O)N(c3ccccc3)C2=O)o1 | -0.29% |
| CC1CCN(c2ncnc3ccccc23)CC1 | 2.04% |
| Cn1c(=O)c2c(SCC(=O)NCCc3ccccc3)nc(C3CC3)nc2n(C)c1=O | 1.2% |
| Cc1[nH]n(C2=NCCS2)c(=O)c1N=Nc1cccc(C(F)(F)F)c1 | -0.55% |
| Cc1ccc(/C=C2\SC(=S)N(CC3CCCO3)C2=O)o1 (stereo not drawn) | 9.7% |
| CC(C)=C1C(=O)NN(c2cccc(Cl)c2)C1=O | 3.03% |
| Cc1c(NC(=O)c2ccc(S(=O)(=O)N(C)c3ccccc3)cc2)c(=O)n(-c2ccccc2)n1C | -6.06% |
| O=C1NN(c2ccccc2)C(=O)/C1=C/c1ccc(Sc2ccc(Cl)cc2)o1 | 4.82% |
| COc1ccc(/C=N/NC(=O)c2ccc(Cl)c(S(N)(=O)=O)c2)cc1OCC(N)=O | 2.57% |
| CCC(C)(C)NC(=O)C(c1ccccc1)N(Cc1cccnc1)C(=O)c1csnn1 (stereo not drawn) | 0.49% |
| CCCCOC(=O)C1CN(c2ccccc2)N=C1C(C)=O (stereo not drawn) | 3.69% |
| C=C(C)C(=O)Nc1cccc(C2=NOC3(C2)C[C@@H](C(N)=O)N(C(=O)CC(c2ccccc2)c2ccccc2)C3)c1 (stereo partly drawn) | 14.4% (active) |
| N#Cc1cccc(C#N)c1N1CCC(C#N)CC1 | -4.3% |
| O=CC(Cl)P(=O)(N1CCOCC1)N1CCOCC1 (stereo not drawn) | 5.15% |
| COc1ccc(CN2C(=O)NC(=O)/C(=C\c3ccco3)C2=O)cc1 | 8.39% |
| O=C1N=c2ccccc2=C1c1sc(Nc2ccc(O)cc2)nc1O | 6.45% |
| O=C1NC(CCc2ccccc2)C(=O)N1Cc1ccccc1Cl (stereo not drawn) | -2.29% |

| Compound | inhibition |
| --- | --- |
| CCOc1ccccc1NC1=C(Cl)C(=O)N(c2ccccc2)C1=O | 0.96% |
| O=C1OCc2cccc([N+](=O)[O-])c21 | 7.84% |
| COc1ccc(-c2noc3c2-c2nc(-c4ccc(C)cc4)sc2CC3)cc1 | 6.62% |
| COC(=O)CN(c1nc(C)c(Br)c(OC)n1)S(=O)(=O)c1ccc(C)cc1 | 1.24% |
| CCCOc1ccc(C2NC(=O)NC2=O)cc1 (stereo not drawn) | 1.13% |
| O=C(Cc1c(O)c2ccccc2[nH]c1=O)N(Cc1ccccc1)Cc1ccccc1 | 35% (active) |
| Cc1cc(C)c2c(=O)n(CC(=O)Nc3cccc(F)c3)sc2n1 | 9.3% |
| CCCCNC(=O)Nc1nc2ccccc2s1 | 5.87% |
| CCn1c2ccccc2c2cc(/C=N/n3cn[nH]c3=S)ccc21 | 13% (active) |
| O=[N+]([O-])c1cc(/C=N\Nc2nc(-c3ccccc3)cs2)ccc1O | 7.14% |
| Cc1ccc(NC(=O)CN2C(=O)N/C(=C/c3cc(C)n(-c4ccc(C(=O)O)cc4)c3C)C2=O)cc1 | 8.1% |
| Cc1nn(-c2ccc(Cl)cc2)c(NC(=O)C(C)C)c(-c2ccccc2)c1=O | -2.2% |
| CCN(CC)S(=O)(=O)c1ccc(N2CCOCC2)c(NC(=O)Cc2ccccc2)c1 | -0.9% |
| CN(C)c1cc(Nc2ccc(O)cc2)c([N+](=O)[O-])c2nonc12 | 0.57% |
| CCC(=O)N1CCc2cc(Br)cc(S(=O)(=O)CCC(=O)N(CC)CC)c21 | -2.77% |
| CN(C)S(=O)(=O)c1cccc(NC(=O)NCCCl)c1 | 8% |
| CC(C)C1Nc2c(O)cc(Cl)c([N+](=O)[O-])c2C2C=CCC21 (stereo not drawn) | 4.55% |
| COc1ccc(C(C(=O)NC2CCCC2)N(CC2CCCO2)C(=O)Cn2nnc(-c3ccc(C)o3)n2)cc1 (stereo not drawn) | 0.08% |
| Cn1c(Cn2c(=O)sc3ccccc32)nnc1SCC(=O)N1CCc2ccccc21 | -3.8% |
| CCCCCCCCCCCC1=C(O)C(=O)C=C(O)C1=O | 1.77% |
| CNS(=O)(=O)c1c(C)cc(C)c(N(C)S(=O)(=O)c2ccccc2)c1C | 4.09% |
